Experimental data published in PubChem BioAssay (Tox21).
Where “and” joins values, the source holds several entries; their conditions need not be identical. Equal values may be shown once. Records with an inconclusive call do not appear. A call without a number means that no potency is given here. A structure can be active in one record and inactive in another. Calls of active or inactive are those of the source. Unless noted, calls come from the whole dose curve.

How the values were obtained:
[1] = Nuclear factor erythroid 2-related factor 2/antioxidant responsive element (Nrf2/ARE) small molecule agonists: qHTS cell viability counter screen in human keratinocytes (AID 1919968; active = well fitted curve in the direction sought with a large enough effect in the repeat runs; an effect the other way counts as inactive or inconclusive; note: nearly all actives have a fitted effect of over 55% in size)
Procedure, shortened: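 Stably transfected HaCaT (KeratinoSens), 1,500/well. Test agents in DMSO were applied for 23 h, 37 C/5% CO2. CellTiter-Fluor was incubated 1 h before the fluorescence read.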

[2] = Nuclear factor erythroid 2-related factor 2/antioxidant responsive element (Nrf2/ARE) small molecule agonists: luciferase reporter gene qHTS assay in human keratinocytes (AID 1919969); note: nearly all actives have a fitted effect of over 35% in size
[3] = molecular target: Gonadotropin-releasing hormone receptor (Homo sapiens) (UniProt P30968); assay: Human gonadotropin-releasing hormone receptor (GnRHR) small molecule agonists, calcium flux assay in GnRHR-HEK293 cells (AID 1920063); note: nearly all actives have a fitted effect of over 35% in size
Procedure, shortened: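 Stable human GnRHR HEK293 line. 18 h plating, then calcium dye for 1 h at 37 C. Agonist-mode compound addition from DMSO stocks; fluorescence monitored 3 min.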

[4] = molecular target: KiSS-1 receptor (Homo sapiens) (UniProt Q969F8); assay: Human kisspeptin (KISS1R) small molecule agonists, calcium flux assay in KISS1R-HEK293 cells (AID 1920064; active = well fitted curve in the direction sought with a large enough effect in the repeat runs; an effect the other way counts as inactive or inconclusive)
Procedure, shortened: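 After overnight (18 h) culture at 37 C/5% CO2, human KISS1R-HEK293 cells received calcium dye for 1 h, then test compound; emission at 540 nm (excitation 480 nm) was tracked for 3 min.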

[5] = G protein-coupled receptor (GPCR) small molecule agonists, calcium flux assay: HEK293 wild type cell line counter screen (AID 1920065)
Procedure, shortened: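 Following 18 h incubation at 37 C/5% CO2, plates got calcium dye for 1 h; compounds, ATP or DMSO were then pinned in and fluorescence followed kinetically (480/540 nm).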

[6] = p53 small molecule agonists, cell-based qHTS assay with human liver microsomes (AID 1963577)
Procedure, shortened: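 p53RE-bla cells, 4,000/well, compound added after 5 h, with human liver microsomes 0.5 mg/mL and NADPH 0.5 mg/mL final; 16 h at 37 C, then LiveBLAzer 2 h RT, fluorescence.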

[7] = p53 small molecule agonists, cell-based qHTS assay with rat liver microsomes (AID 1963578)
Procedure, shortened: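 p53RE-bla cells, 4,000/well, pre-incubated 5 h, then given compounds plus rat liver microsomes (0.5 mg/mL final) and NADPH (0.5 mg/mL final). Incubation 16 h at 37 C; beta-lactamase reporter read by LiveBLAzer fluorescence after 2 h at room temperature.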

[8] = p53 small molecule agonists, cell-based qHTS assay with human liver microsomes: qHTS cell viability counter screen (AID 1963579); note: nearly all actives have a fitted effect of over 45% in size
Procedure, shortened: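 p53RE-bla cells, 4,000/well, dosed 5 hours after plating, with human liver microsomes (0.5 mg/mL final) plus NADPH (0.5 mg/mL final), 16 hours at 37 C. Viability read as CellTiter-Glo luminescence after 30 min at room temperature.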

[9] = p53 small molecule agonists, cell-based qHTS assay with rat liver microsomes: qHTS cell viability counter screen (AID 1963580); note: nearly all actives have a fitted effect of over 45% in size
Procedure, shortened: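 Rat liver microsome (0.5 mg/mL final) and NADPH (0.5 mg/mL final) co-incubation with compounds for 16 h at 37 C on HCT-116 p53RE-bla cells; cytotoxicity taken from intracellular ATP luminescence.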

[10] = p53 small molecule agonists, cell-based qHTS assay: qHTS cell viability counter screen (AID 1963581); note: nearly all actives have a fitted effect of over 45% in size
Procedure, shortened: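 qHTS counter screen: 16 h compound exposure at 37 C of p53RE-bla HCT-116 cells (4,000 per well, seeded 5 h prior), cell viability by ATP luminescence.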

[11] = p53 small molecule agonists, cell-based qHTS assay (AID 1963582; active = well fitted activation curve with a large enough effect in the signal ratio in the repeat runs, not every such curve was filed as active; the % refers to the signal ratio)
Procedure, shortened: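 Measured: fluorescence from cleaved LiveBLAzer substrate. System: p53RE-bla cells, 16 h compound treatment at 37 C, 2 h substrate step at room temperature.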

[12] = molecular target: 5-hydroxytryptamine receptor 2A (Homo sapiens) (UniProt P28223); assay: 5-hydroxytryptamine receptor 2A (HTR2A) small molecule antagonists, cell-based qHTS assay (AID 1963586); note: nearly all actives have a fitted effect of over 45% in size; note: potency is the fitted concentration of half-maximal effect
Procedure, shortened: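 CHO cells stably expressing human HTR2A were plated for 18 h at 37 C, then loaded with calcium dye for 1 h. Compounds were preincubated 5 min at room temperature before DOI (4 nM solution) was added. Kinetic fluorescence was read for 3 min.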

[13] = molecular target: 5-hydroxytryptamine receptor 2A (Homo sapiens) (UniProt P28223); assay: 5-hydroxytryptamine receptor 2A (HTR2A) small molecule agonists, cell-based qHTS assay (AID 1963587); note: nearly all actives have a fitted effect of over 30% in size
Procedure, shortened: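 Kinetic calcium-flux fluorescence (2 min, 1 sec intervals) after compound addition in agonist mode. HTR2A-CHO cells were cultured 18 h, then dye-loaded 1 h at 37 C.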

[14] = molecular target: Muscarinic acetylcholine receptor M1 (Homo sapiens) (UniProt P11229); assay: Cholinergic receptor muscarinic 1 (CHRM1) small molecule antagonists, cell-based qHTS assay (AID 1963588); note: nearly all actives have a fitted effect of over 40% in size; note: potency is the fitted concentration of half-maximal effect
Procedure, shortened: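 Compounds were tested at 15 concentrations in three independent runs. Dye-loaded CHRM1-CHO cells were exposed 5 min at room temperature before stimulation by acetylcholine added at 50nM. Intracellular calcium was read kinetically on FDSS for 3 min.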

[15] = molecular target: Muscarinic acetylcholine receptor M1 (Homo sapiens) (UniProt P11229); assay: Cholinergic receptor muscarinic 1 (CHRM1) small molecule agonists, cell-based qHTS assay (AID 1963589); note: nearly all actives have a fitted effect of over 35% in size
Procedure, shortened: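 Kinetic fluorescence (1 s intervals) of calcium-sensitive dye in human M1 CHO cells after compound addition; cells pre-incubated 18 h at 37 C/5% CO2 and dye-loaded 1 h.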

[16] = cAMP Responsive Elements (CRE) small molecule agonists, cell-based qHTS assay (AID 1963590)
Procedure, shortened: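 Test agents in DMSO were incubated 3 h at 37 C/5% CO2 with CRE-bla HEK 293T cells seeded 18 h earlier; LiveBLAzer B/G FRET substrate was added and read after 2 h at room temperature.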

[17] = cAMP Responsive Elements (CRE) small molecule antagonists, cell-based qHTS assay (AID 1963591; active = well fitted inhibition curve with a large enough effect in the signal ratio in the repeat runs, not every such curve was filed as active; the % refers to the signal ratio; note: potency is the fitted concentration of half-maximal effect)
Procedure, shortened: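 Reporter line CRE-bla HEK 293T in dialyzed-FBS DMEM; cells preincubated 18 h, treated 3 h with compound plus NKH477 (0.25 uM final); LiveBLAzer FRET, 2 h RT.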

[18] = molecular target: Beta-2 adrenergic receptor (Homo sapiens) (UniProt P07550); assay: Adrenergic beta2 receptor (ADRB2) small molecule antagonists, cell-based qHTS assay (AID 1963592); note: series mostly up to about 92 µM; nearly all actives have a fitted effect of over 50% in size
Procedure, shortened: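 Assay format: CHO-ADRB2 cells, 18-20hr seeding at 37C/5% CO2, then compound plus 1nM isoproterenol agonist mix for 0.5hr RT. Homogeneous time-resolved fluorescence cAMP detection after 1hr, expressed as 665/615 nm ratio.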

[19] = molecular target: Beta-2 adrenergic receptor (Homo sapiens) (UniProt P07550); assay: Adrenergic beta2 receptor (ADRB2) small molecule agonists, cell-based qHTS assay (AID 1963593);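 note: CHO cells stably overexpressing human ADRB2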
Procedure, shortened: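 CHO cells stably over-expressing ADRB2 were plated overnight at 37C, then dosed with compounds plus a stimulation mix containing 100uM IBMX and 25uM Ro-20-1724 for 0.5hr at room temperature. cAMP was measured by HTRF competition, 1hr.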

[20] = molecular target: D(2) dopamine receptor (Homo sapiens) (UniProt P14416); assay: Dopamine D2 receptor (DRD2) small molecule agonists, cell-based qHTS assay (AID 1963594); note: nearly all actives have a fitted effect of over 35% in size
Procedure, shortened: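 cAMP accumulation in DRD2-HEK293 cells measured by HTRF after 1 h detection; compounds added 10 min before NKH477 (200nM […]) forskolin-analogue stimulation, 30 min at room temperature, with Ro20-1724 present at 0.1 mM final.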

Chain of 5-hydroxytryptamine receptor 2A (Homo sapiens) (P28223 whole entry, looked up): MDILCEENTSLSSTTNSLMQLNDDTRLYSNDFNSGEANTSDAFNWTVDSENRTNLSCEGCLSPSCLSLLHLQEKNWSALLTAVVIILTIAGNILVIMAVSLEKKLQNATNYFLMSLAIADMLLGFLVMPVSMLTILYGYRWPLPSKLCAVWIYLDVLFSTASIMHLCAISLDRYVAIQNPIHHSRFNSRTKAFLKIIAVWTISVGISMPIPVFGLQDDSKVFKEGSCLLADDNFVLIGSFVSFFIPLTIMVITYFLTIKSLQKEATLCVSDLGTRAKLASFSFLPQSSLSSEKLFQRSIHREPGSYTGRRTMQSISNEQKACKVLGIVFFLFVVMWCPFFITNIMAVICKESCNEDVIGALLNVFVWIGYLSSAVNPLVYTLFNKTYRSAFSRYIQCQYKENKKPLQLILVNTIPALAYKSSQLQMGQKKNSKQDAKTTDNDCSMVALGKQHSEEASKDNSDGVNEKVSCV
Chain of Beta-2 adrenergic receptor (Homo sapiens) (P07550 whole entry, looked up): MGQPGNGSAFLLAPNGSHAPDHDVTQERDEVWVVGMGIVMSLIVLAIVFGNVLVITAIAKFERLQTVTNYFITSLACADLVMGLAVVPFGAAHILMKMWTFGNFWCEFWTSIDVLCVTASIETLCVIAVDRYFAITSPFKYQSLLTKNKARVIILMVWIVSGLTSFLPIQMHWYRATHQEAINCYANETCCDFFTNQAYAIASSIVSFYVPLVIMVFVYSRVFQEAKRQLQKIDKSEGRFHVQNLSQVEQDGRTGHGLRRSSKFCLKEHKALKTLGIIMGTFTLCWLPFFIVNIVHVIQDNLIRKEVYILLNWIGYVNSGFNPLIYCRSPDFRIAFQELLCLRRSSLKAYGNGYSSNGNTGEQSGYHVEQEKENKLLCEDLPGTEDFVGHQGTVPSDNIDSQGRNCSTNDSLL
Chain of Gonadotropin-releasing hormone receptor (Homo sapiens) (P30968 whole entry, looked up): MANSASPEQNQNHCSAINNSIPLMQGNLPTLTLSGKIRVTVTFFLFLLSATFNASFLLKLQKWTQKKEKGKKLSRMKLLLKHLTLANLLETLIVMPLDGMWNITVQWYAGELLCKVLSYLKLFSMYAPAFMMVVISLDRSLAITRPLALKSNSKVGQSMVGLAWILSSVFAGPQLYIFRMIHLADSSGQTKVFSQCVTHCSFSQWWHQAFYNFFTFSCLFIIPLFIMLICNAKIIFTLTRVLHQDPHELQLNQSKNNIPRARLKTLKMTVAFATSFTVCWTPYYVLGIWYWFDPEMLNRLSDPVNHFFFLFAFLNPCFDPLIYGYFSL
Chain of Muscarinic acetylcholine receptor M1 (Homo sapiens) (P11229 whole entry, looked up): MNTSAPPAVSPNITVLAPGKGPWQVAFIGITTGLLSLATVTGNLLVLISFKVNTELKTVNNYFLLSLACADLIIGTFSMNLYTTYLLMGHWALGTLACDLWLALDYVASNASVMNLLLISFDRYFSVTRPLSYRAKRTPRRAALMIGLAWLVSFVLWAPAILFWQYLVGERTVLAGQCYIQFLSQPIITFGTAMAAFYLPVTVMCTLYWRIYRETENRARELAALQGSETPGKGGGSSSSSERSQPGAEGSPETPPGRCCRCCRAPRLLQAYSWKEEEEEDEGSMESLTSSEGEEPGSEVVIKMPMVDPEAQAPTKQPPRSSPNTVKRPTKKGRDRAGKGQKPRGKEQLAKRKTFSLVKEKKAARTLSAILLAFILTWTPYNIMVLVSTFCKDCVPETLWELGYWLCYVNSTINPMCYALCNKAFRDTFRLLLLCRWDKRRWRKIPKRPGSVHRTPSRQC
Chain of D(2) dopamine receptor (Homo sapiens) (P14416 whole entry, looked up): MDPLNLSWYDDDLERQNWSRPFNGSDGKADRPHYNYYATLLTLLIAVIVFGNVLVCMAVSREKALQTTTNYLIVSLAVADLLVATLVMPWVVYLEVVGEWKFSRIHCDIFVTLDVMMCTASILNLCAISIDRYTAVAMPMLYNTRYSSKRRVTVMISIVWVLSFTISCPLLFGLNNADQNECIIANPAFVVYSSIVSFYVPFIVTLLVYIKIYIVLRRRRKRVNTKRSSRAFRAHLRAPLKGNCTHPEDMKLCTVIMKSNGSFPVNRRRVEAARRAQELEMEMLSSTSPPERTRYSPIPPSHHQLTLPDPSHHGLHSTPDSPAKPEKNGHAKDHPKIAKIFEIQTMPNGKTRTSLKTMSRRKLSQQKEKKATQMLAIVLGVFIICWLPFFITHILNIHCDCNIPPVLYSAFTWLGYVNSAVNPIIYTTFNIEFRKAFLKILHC
Chain of KiSS-1 receptor (Homo sapiens) (Q969F8 whole entry, looked up): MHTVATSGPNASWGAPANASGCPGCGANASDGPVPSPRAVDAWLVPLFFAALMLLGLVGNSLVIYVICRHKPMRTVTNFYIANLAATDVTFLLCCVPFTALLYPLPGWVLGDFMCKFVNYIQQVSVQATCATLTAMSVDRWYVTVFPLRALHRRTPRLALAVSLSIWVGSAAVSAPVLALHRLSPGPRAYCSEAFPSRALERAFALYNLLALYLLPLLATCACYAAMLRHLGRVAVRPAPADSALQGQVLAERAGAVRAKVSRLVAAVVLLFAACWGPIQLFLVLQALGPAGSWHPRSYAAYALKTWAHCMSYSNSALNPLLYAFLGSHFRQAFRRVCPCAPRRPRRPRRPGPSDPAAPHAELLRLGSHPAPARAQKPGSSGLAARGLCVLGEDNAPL

SMILES | Potency [1] | Potency [2] | Potency [3] | Potency [4] | Potency [5] | Potency [6] | Potency [7] | Potency [8] | Potency [9] | Potency [10] | Potency [11] | Potency [12] | Potency [13] | Potency [14] | Potency [15] | Potency [16] | Potency [17] | Potency [18] | Potency [19] | Potency [20]
C=CC(C)(O)CC/C=C(\C)CCC=C(C)C (stereo not given) | inactive | inactive | inactive | inactive | inactive | inactive | inactive | inactive | inactive | inactive | inactive | inactive | inactive | inactive | inactive | inactive | inactive | inactive | inactive | inactive
[K+] | inactive | inactive | inactive | inactive | inactive | inactive | inactive | inactive | inactive | inactive | inactive | inactive | inactive | inactive | inactive | inactive | inactive | inactive | inactive | inactive
CC(C)C(=O)c1c(C(C)C)nn2ccccc12 | inactive | inactive | inactive | inactive | inactive | inactive | inactive | inactive | inactive | inactive | inactive | inactive | inactive | inactive | inactive | inactive | inactive | inactive | inactive | inactive
O=C(O)c1ccc([N+](=O)[O-])cc1 | inactive | inactive | inactive | inactive | inactive | inactive | inactive | inactive | inactive | inactive | inactive | inactive | inactive | inactive | inactive | inactive | inactive | inactive | inactive | inactive
CCCCC(CC)COP(=O)(OCC(CC)CCCC)OCC(CC)CCCC (stereo not given) | inactive | inactive | inactive | inactive | inactive | inactive | inactive | inactive | inactive | inactive | inactive | inactive | inactive | inactive | inactive | inactive | inactive | inactive | inactive | inactive
OCC#CCO | inactive | inactive | inactive | inactive | inactive | inactive | inactive | inactive | inactive | inactive | inactive | inactive | inactive | 17 µM (active) and inactive | inactive | inactive | inactive | inactive | inactive | inactive
CC(C)(C)C(=O)OCOC(=O)C1N2C(=O)CC2S(=O)(=O)C1(C)C (stereo not given) | inactive | inactive | inactive | inactive | inactive | inactive | inactive | inactive | inactive | inactive | inactive | inactive | inactive | inactive | inactive | inactive | 11.9 nM (active) | inactive | inactive | inactive
C=C(C)[C@@H]1CC[C@@H](C)C[C@@H]1O | inactive | inactive | inactive | inactive | inactive | inactive | inactive | inactive | inactive | inactive | inactive | inactive | inactive | inactive | inactive | inactive | inactive | inactive | inactive | inactive
CC(C)(CC(=O)O)C(=O)O | inactive | inactive | inactive | inactive | inactive | inactive | inactive | inactive | inactive | inactive | inactive | inactive | inactive | inactive | inactive | inactive | inactive | inactive | inactive | inactive
Cc1ccc(N(C)C)cc1 | inactive | inactive | inactive | inactive | inactive | inactive | inactive | inactive | inactive | inactive | inactive | inactive and 133 nM (active) | inactive | inactive | inactive | inactive | inactive | inactive | inactive | inactive
Cc1ccccc1C(=O)N1CC/C(=N\OS(=O)(=O)O)c2ccc(Cl)cc21 | inactive | inactive | inactive | inactive | inactive | inactive | inactive | inactive | inactive | inactive | inactive | inactive | inactive | inactive | inactive | inactive | inactive | inactive | inactive | inactive
CCCC(C)CCC(C)=O (stereo not given) | inactive | inactive | inactive | inactive | inactive | inactive | inactive | inactive | inactive | inactive | inactive | inactive | inactive | inactive | inactive | inactive | inactive | inactive | inactive | inactive
Nc1ccc2c(S(=O)(=O)O)cccc2c1S(=O)(=O)O | inactive | inactive | inactive | inactive | inactive | inactive | inactive | inactive | inactive | inactive | inactive | inactive | inactive | inactive | inactive | inactive | inactive | inactive | inactive | inactive
O=C(O)c1ccc(O)cc1O | inactive | inactive | inactive | inactive | inactive | inactive | inactive | inactive | inactive | inactive | inactive | inactive | inactive | inactive | inactive | inactive | inactive | inactive | inactive | inactive
